We go through 93 molecules from PubChem BioAssay AID2315 (National Center for Advancing Translational Sciences (NCATS), 2010).

Among all 290,000 compounds or so, about 27,000 (9.3%) were called active. Cut-off read from the data, not from the text of the source: active = inhibition mostly above about 28% (no sharp cut-off); inactive = mostly below about 43%. The entries come from a sample that favours actives as a whole.

A short description of this assay: A qHTS for Small Molecule Inhibitors of Shiga Toxin. Note: 0% is about no effect. Conditions: Vero cells, Shiga toxin protein synthesis inhibition reporter; at 38.7 µM, stronger effect = higher value.
For `CCOc1cccc(-c2nnc(SCC(=O)NC3CC3)n2C)c1`, the inhibition is 27% (inactive).
On to `Cc1ccc(NC(=O)c2sc3nc(N)c(C#N)cc3c2N)cc1`, for which the inhibition is 63.4% (active).
As for `CCCCN(CC)C(=O)C1CCCN(S(=O)(=O)c2cccc3nsnc23)C1` (stereo not drawn), the figure is -4.85% (inactive); as for `O=C(N/N=C/c1ccc(Cl)c(Cl)c1)c1ccc2nc[nH]c2c1`, 23.8% (inactive); as for `O=C(CCNS(=O)(=O)c1cccs1)N1CCN(c2ccc(F)cc2)CC1`, -7.67% (inactive).
As for `CCOC(=O)C1CCN(Cc2c(C(=O)N3CCOCC3)nc3c(C)cccn23)CC1`, the figure is -32.7% (inactive).
Regarding `CCOc1cc(/C=C2/C(=N)N3OC(C)=CC3=NC2=O)ccc1OC`, the inhibition is -19.9% (inactive).
As for `COC(=O)c1ccc(COC(=O)c2cnccn2)cc1`, the inhibition was 5.86% (inactive).
As for `CC(=O)c1cc(CN2CCC(n3nccc3NC(=O)c3ccccc3Cl)CC2)cs1`, the figure is -20.5% (inactive).
Regarding `CS(=O)(=O)N(CC(=O)Nc1ccc(F)cc1)C1CCCCC1`, the inhibition was 18.9% (inactive).
`Cc1cc(NC(=O)COC(=O)c2ccc(F)c(S(=O)(=O)N3CCOCC3)c2)no1`: the inhibition is -2.48% (inactive).
`CCN(c1cccc(C)c1)S(=O)(=O)c1ccc(-c2coc(C)n2)cc1`: the inhibition is -6.9% (inactive).
In the case of `O=C(CN1CCN(c2ccccc2)CC1)Nc1ccc(F)cc1`, the inhibition is 2.65% (inactive).
Consider `CC(C)(C)c1ccc(C(=O)NCCC(=O)NCc2ccco2)cc1`, for which the inhibition is 6.3% (inactive).
For `Cc1cc(NS(=O)(=O)c2ccc(NC(=O)C(C)Oc3cccc(C)c3C)cc2)nc(C)n1` (stereo not drawn), the inhibition is 1.79% (inactive).
Consider `COc1ccc(NC(=O)NNC(=O)COc2cc(C)c(Cl)c(C)c2)c(OC)c1`, for which the inhibition was -7.12% (inactive).
Turning to `Cc1cccc(-n2nc3c(c2NC(=O)c2cc4ccccc4o2)CS(=O)(=O)C3)c1`, the inhibition is -6.86% (inactive).
As for `COc1cc(C(=O)N[C@@H](C)C(=O)NCc2ccco2)cc(OC)c1OC`, the figure is -3.33% (inactive); as for `O=C(CN1C2=NCCN2c2ccccc21)c1cccs1`, -3.32% (inactive).
In the case of `COc1cccc(C(O)c2nc3ccccc3n2C)c1` (stereo not drawn), the inhibition was -5.57% (inactive).
To `N#CC(C#N)=CN=c1ccn(Cc2ccc(Cl)cc2Cl)cc1` belongs 1.18% (inactive); to `Cc1cnc(C)c(N2CCN(C(=O)C3CCC(=O)N(CCc4cccc(F)c4)C3)CC2)n1` (stereo not drawn), 0.443% (inactive).
Regarding `COc1ccc(S(=O)(=O)N2CCC(C(=O)N3CCCC3)CC2)cc1C`, the inhibition was -7.97% (inactive).
Take `O=C(Nc1ccccc1)Nc1ccccc1C(=O)NCc1ccco1`: the inhibition is 17.2% (inactive).
As for `CC(=O)Oc1ccc(C(=O)Nc2nccs2)cc1`, the figure is 45.7% (active); as for `O=C(Nc1ccc(NC(=O)c2cccs2)cc1)c1ccc2ccccc2c1`, 24.5% (inactive).
As for `C=C1CCN(C(CC(C)C)C(=O)N2CCOCC2)S(=O)(=O)c2ccccc21` (stereo not drawn), the figure is -4.26% (inactive); as for `O=C(CSc1nnc2ccc(-c3ccncc3)nn12)N1CCCCC1`, -15.9% (inactive); as for `CS(=O)(=O)c1ccc2nc(NC(=O)c3ccc(N4CCCC4=O)cc3)sc2c1`, 8.48% (inactive).
To `CN1CCN(c2ccccc2NC(=O)COc2ccc(C3CCCCC3)cc2)CC1` belongs 16.9% (inactive); to `Cc1ccc(C(=O)CCC(=O)N(C)CC(=O)Nc2c(Cl)cccc2Cl)cc1`, 12.9% (inactive); to `O=C(CC1Nc2ccccc2NC1=O)Nc1ccccc1` (stereo not drawn), 38.2% (active).
`Cc1nc2sccn2c(=O)c1S(=O)(=O)NCCc1ccccc1`: the inhibition is -9.77% (inactive).
As for `COc1ccc(NC(=O)c2ccccc2[N+](=O)[O-])cc1OC`, the inhibition is 9.2% (inactive).
As for `COc1cccc(CNC(=O)CN(C)S(=O)(=O)c2ccc3c(c2)c(=O)n(C)c(=O)n3C)c1`, the figure is 18.4% (inactive).
Consider `O=C(O)C1CCCN1S(=O)(=O)c1ccc(Br)cc1` (stereo not drawn), for which the inhibition is -1.18% (inactive).
With `Cn1c(SCc2ccc(F)cc2)nnc1-c1ccncc1`, the inhibition is 3.38% (inactive).
Take `COc1cccc(NC(=S)NC(=O)c2c(Cl)c(C)nn2C)c1`: the inhibition is 14.4% (active).
As for `Cc1cc(C)c(OCCN2CC(C)OC(C)C2)c(Br)c1` (stereo not drawn), the figure is 14.6% (inactive); as for `CC(C)CC(=O)Nc1nnc(S(=O)(=O)N(C)c2ccc(Cl)cc2)s1`, -4.79% (inactive).
For the molecule `CCOC(=O)c1cnc2ccc(F)cc2c1Nc1ccc2c(c1)OCCO2`, the inhibition is 35% (active).
Regarding `CS(=O)(=O)Nc1cccc(C2=NN(S(=O)(=O)c3ccccc3)C(c3cccs3)C2)c1` (stereo not drawn), the inhibition is -11% (inactive).
With `CCOc1ccccc1/C=N/NC(=O)CNC(=O)COc1ccccc1`, the inhibition was 11.6% (inactive).
Consider `CCc1ccccc1NC(=O)[C@@H]1CCC(=O)N1C1OC(=O)c2c1ccc(OC)c2OC` (stereo partly drawn), for which the inhibition is -2.37% (inactive).
On to `CCOc1ccc(N(CC(=O)Nc2ccccc2F)S(=O)(=O)c2c(C)[nH]c(=O)[nH]c2=O)cc1`, for which the inhibition was -4.99% (inactive).
Regarding `O=C(CCNC(=O)C1CCN(S(=O)(=O)c2ccccc2)CC1)NC1CC1`, the inhibition was -1.38% (inactive).
`CC(NC(=O)C(=O)NN=C1CCC(C(C)(C)C)CC1)c1ccccc1` (stereo not drawn): the inhibition is -9.73% (inactive).
Take `CC(C)(C)NC(=O)Cn1cnc([N+](=O)[O-])n1`: the inhibition was -6.78% (inactive).
Take `CCOc1ccccc1C1CC(c2cccc(NS(C)(=O)=O)c2)=NN1C(=O)c1ccccc1` (stereo not drawn): the inhibition is 3.98% (inactive).
To `O=C(Nc1ccc(NC(=O)c2ccccc2F)cc1)c1ccccc1F` belongs -6.19% (inactive); to `COc1ccc(OC)c(NC(=O)c2ccc3c(c2)CCN3S(C)(=O)=O)c1`, -5.31% (inactive).
For the molecule `COc1ccc(Nc2ncnc3sc(C)cc23)cc1`, the inhibition is 56.1% (active).
As to `Cc1ccc(OCC(=O)Nn2cnc3ccccc32)cc1`, the inhibition is -4.5% (inactive).
In the case of `COC(=O)Nc1ccc(S(=O)(=O)Nc2cc(OC)nc(OC)n2)cc1`, the inhibition is -3.18% (inactive).
In the case of `CN(c1ccc(C(=O)NCCC2=CCCCC2)cc1)S(C)(=O)=O`, the inhibition was 89.4% (active).
As to `Cc1ccc(-c2noc(C3CCCN(C(=O)c4cccc(Cl)c4)C3)n2)o1` (stereo not drawn), the inhibition is 69.1% (active).
As for `O=C(CN1CCN(c2ccc(Cl)cc2)CC1)N1CCCC1`, the inhibition is -2.98% (inactive).
As for `Cc1nc2ccc(C(=O)N3CCN(c4ccccc4)CC3)cc2s1`, the inhibition was 11.9% (inactive).
`Cc1[nH][nH]c(=O)c1N=Nc1ccccc1`: the inhibition is -4.84% (inactive).
For `CC(C)c1ccc(S(=O)(=O)NC2CCCC2)cc1`, the inhibition was -8.49% (inactive).
`CCCCNC(=O)CSc1nnc(-c2ccco2)n1C`: the inhibition was -13.5% (inactive).
With `CCOc1ccc(CN2CCN(Cc3ccc4cc(F)ccc4n3)CC2CCO)cc1` (stereo not drawn), the inhibition was -9.76% (inactive).
As for `Cc1cccc(C(=O)N2CCCC(Nc3ccc(C(C)C)cc3)C2)n1` (stereo not drawn), the inhibition was 19.6% (inactive).
As to `Cc1ccc(OCCCC(=O)N2CCOCC2)c(C)c1`, the inhibition was 88.9% (active).
As to `N#CC1=C(N)Oc2c(sc3ccccc23)C1c1ccco1` (stereo not drawn), the inhibition was 139% (active).
For `O=C(CN1C(=O)CSC1=O)N1CCCC(Nc2ccc(F)cc2)C1` (stereo not drawn), the inhibition is 0.485% (inactive).
For the molecule `COc1cc(Cl)c(C)cc1NC(=O)CN1CCCCCC1`, the inhibition is 14.2% (inactive).
Consider `CN1CCN(Cc2ccc(OC(F)(F)F)cc2)CC1`, for which the inhibition was -16.1% (inactive).
To `CC(=O)c1ccc(NC(=O)CCNS(=O)(=O)c2cc(Br)cnc2N)cc1` belongs -8.28% (inactive); to `Cc1ccc(NC(=O)CSc2sc3c(O)cc(=O)[nH]c3c2C#N)cc1C`, -11.9% (inactive).
As for `CN(C)c1ccc(/C=C/C(=O)c2ccc(O)cc2)cc1[N+](=O)[O-]`, the figure is 48.8% (active).
As for `COc1cc(/C=C2\CCCc3c2nc2ccccc2c3C(=O)O)cc(Cl)c1O`, the inhibition was -3.8% (inactive).
Consider `O=C(NCC1CC1)C1(C(F)(F)F)C/C(=C\CCO)CCCO1` (stereo not drawn), for which the inhibition is 2.98% (inactive).
As to `Cc1ccccc1CSc1nnc(-c2cccnc2)n1N`, the inhibition was 47.7% (active).
As to `Cc1occc1C(=O)NC1CCCN(Cc2ccc(CC(C)C)cc2)C1` (stereo not drawn), the inhibition is -8.21% (inactive).
In the case of `Cc1cccc(-c2noc(-c3ccc(F)cc3)n2)c1`, the inhibition is 152% (active).
With `COC(=O)c1cccc(N2C(=O)C3C4C=CC(CC4)C3C2=O)c1` (stereo not drawn), the inhibition is 0.962% (inactive).
On to `CC(=O)N/C(=N/c1nc(C)cc(C)n1)Nc1ccc(F)cc1F`, for which the inhibition was -13.6% (inactive).
Turning to `O=C(Nc1ccc(F)cc1)C1CCCN(S(=O)(=O)c2ccc(-n3cnnn3)cc2)C1` (stereo not drawn), the inhibition was -10.1% (inactive).
With `CNS(=O)(=O)c1cccc(C(=O)NC2CCCc3ccccc32)c1` (stereo not drawn), the inhibition was 2.04% (inactive).
For the molecule `CCOC(=O)C1=C(c2ccccc2)NC(=O)NC1c1cc(OC)c(OC)cc1OC` (stereo not drawn), the inhibition was -5.08% (inactive).
As for `CCCn1nnnc1NCc1ccc(CC)cc1`, the inhibition was -8.65% (inactive).
For `O=[N+]([O-])c1ccc2nc(-c3ccccn3)[nH]c2c1`, the inhibition is 102% (active).
With `Cc1ccc(NC(=O)CCC(=O)N/N=C/c2ccco2)c(C)c1`, the inhibition was 9.07% (inactive).
As for `COc1cc(NC(=O)c2ccc3c(c2)OCO3)ccc1NC(=O)c1cccs1`, the figure is 55.9% (active); as for `Cn1c(SCC(=O)N2CCCC2)nnc1-c1cccs1`, 19.8% (inactive); as for `Cc1nc2ccccc2nc(C)c1=NOCc1ccc(Cl)cc1Cl`, 112% (active).
Regarding `COc1ccc(C(=O)Nc2nc(-c3ccc(OC)cc3)c(-c3ccc([N+](=O)[O-])cc3)s2)cc1`, the inhibition was -3.81% (inactive).
As to `COc1ccc(N2CCN(C3CCCCC3NS(=O)(=O)c3ccccc3)CC2)cc1` (stereo not drawn), the inhibition is -5.29% (inactive).
Take `CCc1ccccc1NC(=O)CCOc1ccccc1`: the inhibition was -7.03% (inactive).
With `Brc1ccc(-c2nnc(-c3ccccc3)o2)o1`, the inhibition was 71.5% (active).
On to `COc1ccc(C(=O)Nc2ccc(C(=O)NCC3CCCO3)cc2)c(OC)c1OC` (stereo not drawn), for which the inhibition is -2.17% (inactive).
To `Cc1ccc(C(=O)NC(C)c2ccccc2)cc1Br` (stereo not drawn) belongs 38.4% (inactive).
